# Bioassay records as filed in PubChem BioAssay.
# Mdm2-MdmX inh: inhibitors of human Mdm2-MdmX association, primary screen, cell-based, luminescence, split luciferase, SaOS-2, uHTS. AID 485346, 2010. Protein Mdm4 (Homo sapiens) + E3 ubiquitin-protein ligase Mdm2 (Homo sapiens), …. 330,000 tested, 3% active. inhibition, % at 8 µM. SaOS-2 split-luciferase Mdm2/MdmX complementation;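 active means inhibition of at least 50% at 8 µM in the primary screen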
# Calb FLC: C. albicans growth inhibition with fluconazole, primary screen, CaCi-2 strain, Alamar Blue fluorescence | C. albicans CaCi-2 (fluconazole-resistant clinical isolate) + fluconazole, 48 h | growth inhibition, % (no concentration beside the values) | 300,000 tested, 0.57% active | AID 1979, 2009;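 active means growth inhibition above about 58% in most replicates, limit read from the data, passing the limit was not always enough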;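 further: all wells also contain fluconazole at 8 µg/ml as a sub-toxic cotreatment; 0% = median of DMSO wells and 100% = median of geldanamycin control wells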
# SKKanGAS inh: S. pyogenes SKKanGAS growth inhibitors in kanamycin, primary screen, streptokinase expression inhibitor project, SKKanGAS strain, BacTiter-Glo luminescence; 300,000 tested, 1.3% active; inhibition, % at 7.5 µM; 6 h; AID 1662, 2009;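 active means mean replicate score, as percent of positive control median, at least 50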;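 further: strain carries kanamycin resistance gene driven by streptokinase promoter and grows in 40 µg/ml kanamycin; loss of luminescence reflects streptokinase promoter inhibition or plain growth inhibition; 0% = median of DMSO wells and 100% = positive control at its reference dose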
# Beta cell apopt: inhibitors of cytokine-induced beta cell apoptosis, primary screen, luminescence | INS-1E cytokine-induced death, ATP luminescence, 48 h; percent of positive-control rescue, neutral wells zero | protection from apoptosis, % (concentration not given with the values) | 300,000 tested, 0.8% active;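 active means Every replicate reaches about 75%, or at least half do and their mean reaches it too, limit read from the data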;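 further: 0% = cytokine-treated negative control wells and 100% = positive control rescue; higher means more ATP so stronger rescue from cytokine killing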
# MPTP inh: mitochondrial permeability transition pore inhibitors, primary screen, biochemical, isolated mouse mitochondria, absorbance. 360,000 tested, 1.4% active. AID 602449, 2012. Ca2+ swelling absorbance, 30 min. inhibition, % at 10 µM;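 active means inhibition of 50% or more, scaled per plate between neutral and stimulator controls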;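 further: 0% = DMSO wells given calcium and 100% = 1 mM EGTA wells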
# CSC inhib: cancer stem cell viability inhibitors, primary screen, luminescence | cancer stem cell-like cells viability | inhibition, % at 7.5 µM | 300,000 tested, 1.1% active | AID 2717, 2010; in the data active means inhibition above about 75%; tested in HMLE shEcad cells
# Mdm2-MdmX conf: Mdm2-MdmX complex disruptors, retested hits, confirmation, luminescence, single concentration. shares compounds with Mdm2-MdmX inh. Mdm2-MdmX binding, luminescent assay. inhibition, % at 8 µM. 10,000 tested, 55% active. AID 489028, 2010; in the data active means inhibition above about 40%
# FLuc counter: full-length luciferase signal inhibition, confirmation, counter-screen for Mdm2/MdmX interaction inhibitor project, cell-based, single concentration, SaOS-2 | SaOS-2 full-length luciferase counterscreen, luminescence | shares compounds with Mdm2-MdmX inh | inhibition, % at 8 µM | 6,200 tested, 77% active;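 active means mean inhibition at 8 µM reaching about 37%, which flags the compound as non-specific, limit read from the data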;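 further: p53-null SaOS-2 cells with luciferase driven by a doxycycline-inducible promoter; compound on cells about two nights before reading with doxycycline added after day one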
# * = called active by the depositor; ? = inconclusive; / = no result shown. Sampled rows, rich in hits. Any-hit rate of the full collection: about 5.4%.
SMILES,Mdm2-MdmX inh,Calb FLC,SKKanGAS inh,Beta cell apopt,MPTP inh,CSC inhib,Mdm2-MdmX conf,others
COC(=O)c1ccc(Nc2cc(C)nc3ccccc23)cc1,100*,-2,-2,20,3,39,65*,FLuc counter=52*
Cc1cc(C)nc(NC(=O)CN2C(=O)c3ccccc3S2(=O)=O)n1,-5,4,-3,/,-1,1,/,
CCC1=NNc2cccc3c(OC)ccc1c23,62*,-5,36,-4,/,/,24,
CC(C)(C)OC(=O)N1CCc2onc(-c3ccc(Br)cc3)c2C1=O,/,/,/,/,-1,/,/,
O=C(Nc1cccc(-c2nn[nH]n2)c1)c1ccc(Br)s1,-8,-8,2,-11,1,-6,/,
C=CCOc1c(Br)cc(/C=N/NC(=O)Cc2ccc(C(F)(F)F)cc2[N+](=O)[O-])cc1OC,57*,4,1,6,1,-12,6,
Nc1ccccc1C(=O)NNC1=C(C(=O)C(F)(F)F)CCC1,53*,-21,-2,-13,21,19,49*,FLuc counter=148*
CC(C)CNC(=O)C1(C)CCCN1C(=O)c1cncc(Br)c1 (stereo unspecified),/,/,/,/,0,/,/,
O=C(Nc1ccc(Cl)cc1Cl)c1ccc(-c2ccccc2)cc1,-20,7,3,-2,-5,-6,/,
COCCN(C(=O)COC(=O)C12CC3CC(CC(Cl)(C3)C1)C2)c1c(N)n(Cc2ccccc2)c(=O)[nH]c1=O,-15,8,-2,-11,-1,-19,/,
Cc1ccc2nc(NC(=O)C3CC3C)sc2c1 (stereo unspecified),-114,4,-8,/,1,-1,/,
CN(CC(=O)Nc1ccc(F)c(F)c1F)C(=O)C1=COCCO1,5,4,-3,0,-1,10,/,
O=C(c1ccc(S(=O)(=O)c2ccccc2Cl)c([N+](=O)[O-])c1)N1CCN(Cc2ccccc2)CC1,84*,-3,-4,0,24,12,75*,FLuc counter=30
CCCCNC(=O)c1cc2n(n1)C(C(F)(F)F)CC(c1ccccc1)N2 (stereo unspecified),-30,10,-1,1,-1,-7,/,
CC(NC(=O)Nc1cccnc1)(C(F)(F)F)C(F)(F)F,8,0,2,-1,2,-11,/,
COc1ccc(NS(=O)(=O)c2cc(NC(=O)c3sccc3C)ccc2N2CCOCC2)cc1,57*,-5,8,7,3,40,64*,FLuc counter=64*
Cc1sc2nc(C3CC3)nc(SCC(=O)N3CCCc4ccccc43)c2c1C,71*,6,-2,6,/,42,23,
Nc1nc(Nc2ccccc2)nc2ccccc12,-217,4,5,35,1,22,/,
COc1cccc(NC(=O)CCC(=O)Nc2ccc3nc(N4CCOCC4)cc(C)c3c2)c1,0,-1,6,-10,0,2,/,
CCCCCCN1C[C@H](O)[C@@H](n2cc(COC(=O)c3ccccc3)nn2)C[C@@H]1c1ccc(Cl)cc1,/,/,/,/,-1,/,/,
COc1ccc(N2C(=O)C3CCCN3C2c2ccc(C)cc2)cc1 (stereo unspecified),-2,-1,1,0,0,-6,/,
O=C(Nc1ccc2c(c1)CCCN2C(=O)c1ccco1)c1cc([N+](=O)[O-])ccc1Cl,82*,1,2,6,0,-17,82*,FLuc counter=68*
COc1cc(-c2nnc3n2N=C(c2ccccc2)CS3)cc(OC)c1OC,74*,-8,3,21,0,48,69*,FLuc counter=57*
COC(=O)c1cc(O)cc(OC)c1Oc1cc(C)cc(O)c1C(=O)O,84*,/,/,89*,0,57,46*,FLuc counter=19
Cc1[nH]c2ccccc2c1C(c1ccncc1)N1CCN(c2ccccc2F)CC1 (stereo unspecified),-2,2,0,-11,2,/,/,
SMILES,Mdm2-MdmX inh,Calb FLC,SKKanGAS inh,Beta cell apopt,MPTP inh,CSC inhib,Mdm2-MdmX conf,others
C#CCNC(=O)c1cccn1-c1ncc(C(F)(F)F)cc1Cl,13,-11,6,0,-1,2,/,
Cc1ccc(/C=C/C(=O)c2ccccc(=O)c2O)c(C)c1,67*,92*,58*,70,4,2,61*,FLuc counter=19
COC(=O)c1cc(=O)n(Cc2ccc(OC)c(OC)c2)c(=Nc2ccc(F)cc2)s1,76*,10,8,-15,2,97*,33,FLuc counter=98*
O=C(NCc1ccco1)C1CC(c2ccc(F)cc2)=NO1 (stereo unspecified),-19,4,3,-9,0,15,/,
Cc1ccc(S(=O)(=O)Nc2ccccc2CNc2ccccn2)cc1,-16,35,-26,1,3,24,/,
CS(=O)(=O)c1ccc(C(=O)OCC(=O)NC(=O)C2CCCCC2)cc1[N+](=O)[O-],50*,-6,15,-31,0,64,18,
CCN(CC)CCn1c(SCC(=O)NCc2ccccc2)nc2c(sc3ccccc32)c1=O,75*,-10,4,-4,10,-2,28,
COc1cc(CNCCO)cc(Br)c1OCc1ccccc1,2,-2,-1,4,2,/,/,
S=c1[nH]nc(-c2ccc(Cl)cc2)n1Cc1ccccc1,3,-2,-9,-5,0,-4,/,
Cc1cc(Cl)c2oc(C(=O)N3CCN(c4ccncc4)CC3)c(C)c2c1,90*,-11,10,48,0,83*,51*,FLuc counter=57*
Cc1nc2c(-c3ccccc3)cnn2c(N)c1-c1ccccc1,83*,2,4,6,-1,28,77*,FLuc counter=148*
CCC(CC)C(=O)c1c[nH]c(C(=O)NCc2ccc(F)cc2)c1,-19,1,-8,-2,2,-6,/,
O=C(Nc1ccc(Br)cn1)c1cccc2ccccc12,56*,2,-6,17,7,64,50*,FLuc counter=81*
N#C/C(=C\c1ccc([N+](=O)[O-])o1)c1nc2ccccc2[nH]1,97*,25,31,100*,/,?,70*,FLuc counter=61*
